USP17 inh = inhibitors of human USP17 deubiquitinase. purified USP17, Ub-rhodamine cleavage fluorescence, 3 h. inhibition, % at 50 µM. actives 6.5% (n = 47,000). AID 1645855, 2021
USP8 inh = inhibitors of human USP8 deubiquitinase | Ubiquitin carboxyl-terminal hydrolase 8 (Homo sapiens), P40818 | purified USP8, Ub-rhodamine cleavage fluorescence, 30 min | inhibition, % at 20 µM | actives 4.2% (n = 47,000) | AID 1645853, 2021
USP28 inh = inhibitors of human USP28 deubiquitinase. inhibition, % at 25 µM. actives 3% (n = 47,000). AID 1645857, 2021. purified USP28, Ub-rhodamine cleavage fluorescence, 30 min. Ubiquitin carboxyl-terminal hydrolase 28 (Homo sapiens), Q96RU2
USP30 block = inhibitors of human USP30 deubiquitinase; AID 1645860, 2021; Ubiquitin carboxyl-terminal hydrolase 30 (Homo sapiens), Q70CQ3; actives 5.3% (n = 47,000); purified USP30, Ub-rhodamine cleavage fluorescence; inhibition, % at 25 µM
Large screens that a line does not name were inactive. Shown are actives, neighbours in structure and some others; about 14% of the full set was active somewhere. Rule as the data show it: active = inhibition above about 30%; inactive = the rest.

Cc1ccc(-c2cc3nccc(C4CCCNC4)n3n2)cc1 (stereo not given)	USP28 inh 39.6
Cc1c(C(=O)Nc2ccc3c(c2)N(C)C(=O)CO3)oc2ccc(F)cc12	none
COc1ccc(NC(=O)c2ccc(NS(=O)(=O)c3c(C)noc3C)cc2)c(OC)c1	none
CC(=O)N1CCCC(c2cncc(N3CC4(CCCCC4)OC3=O)n2)C1 (stereo not given)	none
CC(C)n1c(=O)c2nscc2n(CC(=O)NCc2ccccc2)c1=O	none
Cc1ccc(C(=O)N2CCC(Cc3cncc(-c4cncn4C)n3)CC2)cn1	none
O=C(NCc1ccccc1Cn1cccn1)c1ccc2ccccc2n1	none
O=C(CCc1nc2sc3c(c2c(=O)[nH]1)CCCCC3)NCc1ccc2c(c1)OCO2	none
Cc1cccc(CNC(=O)Cn2c(=O)c(C)nc3cc(C)c(C)cc32)c1	USP8 inh 32.5
c1ccc2c(c1)CCN(c1ncnc3c1[nH]c1ccccc13)C2	USP8 inh 43.8
O=C(c1cc(Cl)ccc1Cl)N1CCN(c2ccc3nnc(-c4ccco4)n3n2)CC1	USP17 inh 61.3, USP8 inh 49.1
Cc1nc2ccc(NC(=O)Nc3ccccc3F)cc2s1	USP28 inh 40.4
Cc1ccc2nc(NC(=O)/C=C/c3ccc4c(c3)OCO4)sc2c1	USP8 inh 36.2
CNS(=O)(=O)c1ccc(F)c(C(=O)N2CCC(c3cc(=O)[nH]c(N(C)C)n3)C2)c1 (stereo not given)	none
COc1ccc(C2CC(=O)N(Cc3ccc(F)cc3)C(=O)C2)cc1OC	USP17 inh 47
Cc1ccc(NC(=O)c2ccc(C)c(C)c2)cc1C	USP28 inh 40
CSc1ncccc1C(=O)OCc1ccccc1	USP28 inh 49.3
O=C(OCC(=O)N1CCOCC1)c1ccccc1Oc1ccccc1	none
O=C(O)CNC(=O)[C@H](Cc1ccccc1)NC(=O)N1CCn2c1nc1ccccc12	none
Cc1ccc(C)c(Cn2nnc3c(=O)[nH]c(C4CCN(C(=O)C5CCCC5)CC4)nc32)c1	none
O=C(CSc1ncnc2c1oc1ccccc12)Nc1ccccc1F	USP17 inh 42.7 (no result: USP28 inh, USP30 block)
O=C(Nc1noc(-c2ccccc2)n1)c1ccc(Br)cc1	USP8 inh 38.4
COc1ccc(C2CC(=O)N(c3cccc(Cl)c3)C(=O)C2)cc1OC	none
COc1ccc2nc(-c3ccc(NC(=O)c4cccc(OC)c4OC)cc3)cn2n1	USP17 inh 81
O=c1cc(CCC2CN(Cc3ncccc3F)CCO2)nc[nH]1 (stereo not given)	none
N#Cc1ccc(Cl)cc1NC(=O)COc1cccnc1[N+](=O)[O-]	USP17 inh 50, USP30 block 31
CC(C)(C)c1cc(C(=O)N2CCC3(CC(Nc4ccncn4)C3)C2)n[nH]1 (stereo not given)	none
Cn1c(=O)c2nc(-c3ccc(Cl)cc3)nnc2n(C)c1=O	USP8 inh 99.2
Cc1ccc(S(=O)(=O)N(CC#N)c2nc3nc(C)c(Cl)c(C)n3n2)cc1	USP28 inh 33.4
Cc1ccc(C)c(N2CCn3c2nc2c3c(=O)[nH]c(=O)n2C)c1	none
CCc1cc2c(cc(C(=O)NCc3ccc(F)cc3)n2C)s1	none
Cc1cc(NC(=O)COc2ccc(F)c(Cl)c2)no1	USP28 inh 40.2
Cc1sc2ncnc(OCC(=O)c3cc(F)ccc3F)c2c1C	none
c1ccc(Cn2c(CNc3cccc4ccccc34)nc3ccccc32)cc1	USP8 inh 58
C[C@H](Cc1cc2c(cc1O)OCO2)[C@@H](C)Cc1cc2c(cc1O)OCO2	USP17 inh 100.4, USP8 inh 64.4, USP28 inh 96.9, USP30 block 92.5
COc1ccccc1C(=O)NCC(c1ccc2c(c1)CCCN2C)N1CCCCC1 (stereo not given)	none
O=C(Nc1ccc2c(c1)OCO2)c1cc(CN2CCCC2)on1	USP17 inh 34.6, USP8 inh 53.0
COc1ccc(CCNC(=O)Cn2c(=O)c3sccc3n(Cc3cccc(Cl)c3)c2=O)cc1OC	none
CCc1noc(-c2ccc(OCC(=O)N3CCN(c4ccccc4OC)CC3)cc2)n1	none
Cc1cc(-c2ccc(S(=O)(=O)NCc3ccccn3)s2)on1	none
COc1cccc(C(=O)COC(=O)c2cc(=O)[nH]c3ccccc23)c1	USP17 inh 37
O=C(C1CCNCC1)N1CCC(O)(Cn2ccc3ncccc32)CC1	none
Cc1cccc(C(=O)Nc2cccc(SC(C(=O)Nc3ccc(O)c(C(=O)O)c3)c3ccccc3)c2)c1 (stereo not given)	USP8 inh 87.9, USP28 inh 51.9
c1cc(N2CCOCC2)ccc1-c1csc(-c2ccc3c(c2)OCCO3)n1	USP17 inh 39.8
Cc1nc(-c2cc(S(=O)(=O)N3CCCC3)cn2C)sc1C(=O)N1CCCCC1	none
Cc1nc(-c2ccccc2)n(Cc2ccc(F)cc2)c(=O)c1CCO	USP28 inh 32.6 (no result: USP17 inh)
COc1ccccc1CC(=O)N1CCN(c2cccc3[nH]ccc23)CC1	USP8 inh 58
CN1C(=O)COc2ccccc2CCCC[C@@H]2[C@H]1CCCN2C(=O)CC1CCOCC1	none
O=C(COc1ccc(Br)cc1)Nc1ccc(S(=O)(=O)N2CCc3ccccc32)cc1	none
Fc1ccc(-c2nn3c(-c4ccc5c(c4)OCO5)nnc3s2)cc1	USP8 inh 64.3
Cc1ccnc(SCc2cc(=O)c(OC(=O)c3c(F)cccc3Cl)co2)n1	USP17 inh 38.8, USP8 inh 31.1
Cc1ccc(Cn2ccc(NC(=O)c3cc(-c4ccco4)on3)n2)cc1	USP17 inh 30.4
Cc1nnc(Nc2ccc(OCC(N)=O)cc2)c2ccccc12	none (no result: USP28 inh, USP30 block)
CNC(=O)[C@@H]1CN(C(C)=O)C[C@@H]1NC(=O)c1ccc(C)s1	none
COc1cc(C(=O)OCc2csc(-c3ccccc3)n2)ccc1OCC(=O)Nc1ccc(F)cc1	USP17 inh 48.9
CN(C)Cc1ccc(C(=O)Nc2ccc(-c3nccs3)cc2)cc1	USP28 inh 88.5
COCC1c2nnn(C)c2CCN1C(=O)c1ccc(C)s1 (stereo not given)	none
COc1cc(Nc2nc3c(S(=O)(=O)c4ccccc4)nnn3c3ccccc23)cc(OC)c1OC	none
COc1ccc(C(=O)O[C@H]2CC[C@@]3(C)C4CC[C@H]5[C@]6(O)[C@@H](O)[C@H](O)[C@H]7[C@@H](CN8C[C@@H](C)CC[C@H]8[C@@]7(C)O)[C@@H]6C[C@@]53OC42O)cc1OC	none
COc1ccc(S(=O)(=O)N2CCC[C@H](Cn3nnc(-c4cccnc4)n3)C2)cc1	none
O=C(COc1ccc(F)cc1)Nc1noc(-c2ccccc2)n1	USP17 inh 62.5, USP28 inh 44.1, USP30 block 73.6
CCCNC(=O)[C@H](Cc1ccccc1)NC(=O)N1CCn2c1nc1ccccc12	USP17 inh 40, USP30 block 39
CCOC(=O)c1cnc2c(cnn2C)c1NCc1cccc(C(F)(F)F)c1	USP8 inh 37, USP30 block 41
COc1cc2c(cc1OC)[C@H]1Cc3cc(OC)c(OC)cc3[C@@H](C2)N1C	none
COc1ccc(-n2cc(C(=O)NCc3ccc4c(c3)OCO4)c3ccccc3c2=O)cc1	USP30 block 53.5
